Data on 19 molecules can be found in PubChem BioAssay (NCATS).

Records with an inconclusive call do not appear. Activity calls are given as the source filed them. Calls come from the whole dose curve; as a rule, active = well fitted inhibition curve with a large enough effect; inconclusive = small, poorly fitted or top-dose-only effect; inactive = flat fitted curve, though single readings scatter.

Holding throughout (experiment): qHTS profiling for inhibitors of Plasmodium falciparum proliferation (AID 504749); note: nearly all actives have a fitted effect of over 60% in size
Details in all cases: P. falciparum in erythrocytes, SYBR Green DNA, 72 h; series mostly up to 28.7 µM

The subject of assay [1] is ATS95. The gist of the method:
(§1)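 Three-day growth assay of blood-stage parasites in erythrocytes (0.3% parasitemia, 2.5% hematocrit) at 37 C, 5% CO2, quantified by SYBR Green DNA staining after overnight detergent lysis.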

Assay [2] deals with C2A. The gist of the method: as §1
The test system of assay [3] is CP185. The gist of the method: as §1
Assay [4] relates to CP191. Summed up: as §1
Assay [5] relates to CP192. The gist of the method:
as §1

In assay [6] the test system is CP194. The gist of the method: as §1
Assay [7] has as its system CP201. The gist of the method: as §1
The subject of assay [8] is CP203. Summed up:
as §1

Assay [9] relates to CP211. The gist of the method: as §1
Assay [10] relates to CP215. Summed up:
as §1
Potency is the fitted concentration of half-maximal effect.

For `CCOC(=O)C(C)(C)Oc1ccc(Cl)cc1`, the Potency result in [1], in assay [2], in assay [3], in assay [4], in assay [5] and in assay [6] was “inactive” in each case. Further, the Potency entry in [7], in [8], in [9] and in assay [10] was “inactive” each time.
In the case of `NC(=O)NO`, the Potency result in assay [1], in assay [2], in [3], in assay [4], in assay [5] and in assay [6] was “inactive” throughout. In addition, the Potency result in assay [7], in assay [8], in [9] and in [10] was “inactive” throughout.
As for `Cc1cc(C(C)(C)C)c(O)c(C)c1CC1=NCCN1`, the Potency entry in assay [1], in assay [2], in assay [3], in [4], in assay [5] and in assay [6] was “inactive” each time. Moreover, the Potency result in [7], in [8], in assay [9] and in [10] was “inactive” in each case.
For the molecule `COc1cc2c(c(OC)c1OC)-c1ccc(OC)c(=O)cc1[C@@H](NC(C)=O)CC2`, the Potency entry in assay [1], in [2], in [3], in assay [4], in assay [5] and in assay [6] was “inactive” throughout. For the same molecule, the Potency entry in assay [7], in assay [8] and in assay [9] was “inactive” each time.
Consider `COc1ccccc1OCC(O)CN1CCN(CC(=O)Nc2c(C)cccc2C)CC1` (configuration not stated), for which the Potency entry in assay [1], in [2], in [3], in assay [4], in [5] and in assay [6] was “inactive” each time. Also, the Potency result in assay [7], in assay [8], in assay [9] and in assay [10] was “inactive” each time.
Consider `CN(C)c1nc(N(C)C)nc(N(C)C)n1`, for which the Potency entry in [1], in assay [2], in [3], in [4], in assay [5] and in assay [6] was “inactive” in each case. Moreover, the Potency result in [7], in assay [8], in assay [9] and in [10] was “inactive” throughout.
`NC12CC3CC(CC(C3)C1)C2`: the Potency entry in [1], in assay [2], in assay [3], in assay [4], in assay [5] and in assay [6] was “inactive” throughout. In addition, the Potency result in assay [7], in [8], in assay [9] and in assay [10] was “inactive” throughout.
In the case of `Clc1ccccc1C(c1ccccc1)(c1ccccc1)n1ccnc1`, the Potency in [1] was 1000 nM (active); in assay [2] it was 1780 nM (active); in assay [3], 1780 nM (active); in assay [4] it was 794 nM (active); in assay [5], 1810 nM (active); in assay [6] it was 1440 nM (active). The Potency in assay [7] is 4550 nM (active); in assay [8] it was 721 nM (active); in assay [9], 2280 nM (active); in [10], 1140 nM (active).
With `COc1ccc2[nH]cc(CCNC(C)=O)c2c1`, the Potency result in assay [1], in assay [2], in [3], in assay [4], in assay [5] and in assay [6] was “inactive” each time. The Potency result in [7], in assay [8] and in assay [9] was “inactive” each time.
On to `CS(=O)(=O)CCNCc1ccc(-c2ccc3ncnc(Nc4ccc(OCc5cccc(F)c5)c(Cl)c4)c3c2)o1`, for which the Potency entry in [1], in assay [2], in [3], in assay [4], in assay [5] and in assay [6] was “inactive” in each case. Also, the Potency entry in [7], in [8], in [9] and in assay [10] was “inactive” in each case.
Take `NC(=O)OCC(COC(N)=O)c1ccccc1`: the Potency result in assay [1], in assay [2], in assay [3], in assay [4], in [5] and in assay [6] was “inactive” throughout. The Potency entry in [7], in [8], in [9] and in [10] was “inactive” each time.
As to `CC(C)(C)C(=O)Oc1ccc(S(=O)(=O)Nc2ccccc2C(=O)NCC(=O)O)cc1`, the Potency result in assay [1], in assay [2], in [3], in assay [4], in [5] and in assay [6] was “inactive” in each case. The Potency result in assay [7], in [8], in [9] and in [10] was “inactive” throughout.
Turning to `CN1CCC(=C2c3ccccc3C=Cc3ccccc32)CC1`, the Potency result in [1], in [2], in assay [3], in assay [4], in [5] and in [6] was “inactive” throughout. Moreover, the Potency result in [7], in assay [8], in assay [9] and in assay [10] was “inactive” throughout.
On to `Cc1cn([C@H]2C[C@H](N=[N+]=[N-])[C@@H](CO)O2)c(=O)[nH]c1=O`, for which the Potency entry in [1], in assay [2], in assay [3], in assay [4], in assay [5] and in [6] was “inactive” each time. Also, the Potency result in assay [7], in [8], in assay [9] and in assay [10] was “inactive” each time.
Consider `CCCNCC(O)COc1ccccc1C(=O)CCc1ccccc1` (configuration not stated), for which the Potency in [1] is 631 nM (active); in assay [2] it was 1780 nM (active); in [3] it was 1260 nM (active); in [4] it was 1260 nM (active); in assay [5], 2130 nM (active); in assay [6], 3380 nM (active). The Potency was 6750 nM (active) in assay [7], 1690 nM (active) in assay [8], 4780 nM (active) in [9] and 1510 nM (active) in assay [10].
As to `Nc1nnc(-c2cccc(Cl)c2Cl)c(N)n1`, the Potency result in assay [1], in [2], in assay [3], in [4], in assay [5] and in [6] was “inactive” throughout. Further, the Potency result in [7], in assay [8], in [9] and in assay [10] was “inactive” throughout.
With `CC(C)C(=O)Nc1ccc([N+](=O)[O-])c(C(F)(F)F)c1`, the Potency entry in [1], in assay [2], in [3], in [4], in assay [5] and in assay [6] was “inactive” each time. Also, the Potency entry in assay [7], in [8], in assay [9] and in [10] was “inactive” each time.
Take `Nc1nc2c(ncn2COC(CO)CO)c(=O)[nH]1`: the Potency entry in [1], in [2], in [3], in assay [4], in [5] and in [6] was “inactive” throughout. For the same molecule, the Potency result in assay [7], in [8] and in assay [9] was “inactive” each time.
As for `Cn1cnc2c1c(=O)[nH]c(=O)n2C`, the Potency result in [1], in [2], in assay [3], in assay [4], in assay [5] and in assay [6] was “inactive” in each case. In addition, the Potency entry in [7], in [8], in [9] and in [10] was “inactive” each time.
